Test [1] deals with T1, GST-Nv-NF-kB (Ser allele) (Nematostella vectensis, UniProt A7UNT2 2-411).
T1 sequence: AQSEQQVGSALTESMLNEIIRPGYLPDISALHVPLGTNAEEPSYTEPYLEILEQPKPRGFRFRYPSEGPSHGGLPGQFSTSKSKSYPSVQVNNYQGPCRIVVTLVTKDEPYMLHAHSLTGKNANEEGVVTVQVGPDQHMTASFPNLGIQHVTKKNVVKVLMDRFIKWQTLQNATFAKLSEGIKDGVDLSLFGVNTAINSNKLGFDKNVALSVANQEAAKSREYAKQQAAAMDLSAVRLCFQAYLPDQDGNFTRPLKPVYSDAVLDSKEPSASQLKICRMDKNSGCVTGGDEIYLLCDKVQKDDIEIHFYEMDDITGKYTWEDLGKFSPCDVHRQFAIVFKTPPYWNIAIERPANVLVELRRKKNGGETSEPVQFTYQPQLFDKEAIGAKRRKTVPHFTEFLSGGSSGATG
Briefly: protein-binding microarray (PBM); PBM: ~300 nM protein, 6 mM HEPES pH 7.8, 80 mM KCl, 0.5 mM EDTA, 0.5 mM EGTA, 6% glycerol, 35 ng/ul poly-dIdC, 1% milk, 1 h, room temperature; Ap Aiptasia and Nv Nematostella (sea anemones) / Co Capsaspora / Aq Amphimedon (sponge) / Dm Drosophila / Hu human; RHD is the Rel homology domain; high values mean tight binding. The settings on record: dsDNA, one strand shown.

Test [2] has as its target GST-Hu-p50 (Homo sapiens, UniProt P19838 7-356). The description is as above. Particulars: dsDNA, one strand shown.

GST-Hu-p50, sequence (P19838 7-356): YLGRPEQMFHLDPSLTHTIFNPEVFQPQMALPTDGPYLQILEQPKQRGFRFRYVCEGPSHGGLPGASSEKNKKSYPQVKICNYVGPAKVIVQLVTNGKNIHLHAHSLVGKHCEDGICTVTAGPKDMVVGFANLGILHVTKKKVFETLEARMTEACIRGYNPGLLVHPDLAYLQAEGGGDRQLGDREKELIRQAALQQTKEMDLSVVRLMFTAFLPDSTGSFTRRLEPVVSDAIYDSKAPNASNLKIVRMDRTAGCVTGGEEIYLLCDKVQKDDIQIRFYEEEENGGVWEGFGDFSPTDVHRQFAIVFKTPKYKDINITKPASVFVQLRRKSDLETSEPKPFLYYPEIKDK

For “CCGATTAACATCAGGAACGCCCCTGATGTTAATCGGGTCTTGATTCGCTTGACGCTGCTG”, the figures for the binding signal in test [1] and in test [2] were 1.92 z-score and 3 z-score, respectively.
Regarding “CCGATTAACATCATGGAGGGAGGTGATGTTAATCGGGTCTTGATTCGCTTGACGCTGCTG”, the binding signal in test [1] came to 1.02 z-score; in test [2] it was 1.63 z-score.
The matching figures for “CCGATTAACATCAAGAAATTACCTGATGTTAATCGGGTCTTGATTCGCTTGACGCTGCTG”: 5.68 z-score and 3.38 z-score.
As to “CCGATTAACATCAAGGGGTCCCCTGATGTTAATCGGGTCTTGATTCGCTTGACGCTGCTG”, the binding signal came out at 2.59 z-score in test [1] and 3.06 z-score in test [2].
The matching figures for “CCGATTAACATCACGGAACTCCCTGATGTTAATCGGGTCTTGATTCGCTTGACGCTGCTG”: 3.15 z-score and 3.05 z-score.
Consider “CCGATTAACATCAATGGGTTTTCTGATGTTAATCGGGTCTTGATTCGCTTGACGCTGCTG”, for which the values for the binding signal in test [1] and in test [2] were 2.25 z-score and 1.9 z-score, respectively.
Consider “CCGATTAACATCAGGACACTCCCTGATGTTAATCGGGTCTTGATTCGCTTGACGCTGCTG”, for which the binding signal in test [1] stood at 1.43 z-score; in test [2], 1.94 z-score.
For “CCGATTAACATCACAATACCCCCTGATGTTAATCGGGTCTTGATTCGCTTGACGCTGCTG”, in that order: 5.97 z-score and 4.87 z-score.
The matching figures for “CCGATTAACATCAAGGTACCCCCTGATGTTAATCGGGTCTTGATTCGCTTGACGCTGCTG”: 3.84 z-score and 3.34 z-score.
With “CCGATTAACATCATCCGGGAAAATGATGTTAATCGGGTCTTGATTCGCTTGACGCTGCTG”, the figures for the binding signal in test [1] and in test [2] were 5.1 z-score and 2.14 z-score, respectively.
The matching figures for “CCGATTAACATCAGGAAATCCCATGATGTTAATCGGGTCTTGATTCGCTTGACGCTGCTG”: 1.81 z-score and 3.19 z-score.
For “CCGATTAACATCAGGGATTTCTATGATGTTAATCGGGTCTTGATTCGCTTGACGCTGCTG”, in that order: 3.11 z-score and 3.37 z-score.
For “CCGATTAACATCAGGGGGATGTATGATGTTAATCGGGTCTTGATTCGCTTGACGCTGCTG”, in that order: 5.85 z-score and 4.84 z-score.
In the case of “CCGATTAACATCAGGGGGATGGATGATGTTAATCGGGTCTTGATTCGCTTGACGCTGCTG”, the binding signal worked out at 4.26 z-score in test [1] and 3.69 z-score in test [2].
As for “CCGATTAACATCACATGGGAAACTGATGTTAATCGGGTCTTGATTCGCTTGACGCTGCTG”, the binding signal in test [1] came out at 2.7 z-score; in test [2] it was 1.26 z-score.
As to “CCGATTAACATCATTTATCCCGGTGATGTTAATCGGGTCTTGATTCGCTTGACGCTGCTG”, the results for the binding signal in test [1] and in test [2] were 1.28 z-score and 1.33 z-score, respectively.
For “CCGATTAACATCAAATATTCCCATGATGTTAATCGGGTCTTGATTCGCTTGACGCTGCTG”, in that order: 4.14 z-score and 2.88 z-score.
For “CCGATTAACATCAGGGAAAAGAATGATGTTAATCGGGTCTTGATTCGCTTGACGCTGCTG”, the figures for the binding signal in test [1] and in test [2] were 4.96 z-score and 2.53 z-score, respectively.
The matching figures for “CCGATTAACATCAGGGACCTCCCTGATGTTAATCGGGTCTTGATTCGCTTGACGCTGCTG”: 1.67 z-score and 3.27 z-score.
For “CCGATTAACATCACCAAAATCCCTGATGTTAATCGGGTCTTGATTCGCTTGACGCTGCTG”, in that order: 2.71 z-score and 2.9 z-score.
For the sequence “CCGATTAACATCAGAAATCCCGATGATGTTAATCGGGTCTTGATTCGCTTGACGCTGCTG”, the binding signal in test [1] is 2.04 z-score; in test [2] it was 2.55 z-score.
For “CCGATTAACATCACGGGAATCCCTGATGTTAATCGGGTCTTGATTCGCTTGACGCTGCTG”, in that order: 4.38 z-score and 3.99 z-score.
As for “CCGATTAACATCAAATAGGGAATTGATGTTAATCGGGTCTTGATTCGCTTGACGCTGCTG”, the binding signal in test [1] was determined as 4.24 z-score; in test [2] it was 3.55 z-score.
For “CCGATTAACATCAATGGGAAAATTGATGTTAATCGGGTCTTGATTCGCTTGACGCTGCTG”, the binding signal in test [1] turned out to be 5.32 z-score; in test [2], 3.49 z-score.
As for “CCGATTAACATCAGGGGAGTTAATGATGTTAATCGGGTCTTGATTCGCTTGACGCTGCTG”, the binding signal is 4.74 z-score in test [1] and 3.74 z-score in test [2].
“CCGATTAACATCACGTTATTCCCTGATGTTAATCGGGTCTTGATTCGCTTGACGCTGCTG”: the results for the binding signal in test [1] and in test [2] were 3.53 z-score and 1.05 z-score, respectively.
For “CCGATTAACATCACCCCTCCCCCTGATGTTAATCGGGTCTTGATTCGCTTGACGCTGCTG”, in that order: 4.65 z-score and 4.06 z-score.
Turning to “CCGATTAACATCACAGTACCCCCTGATGTTAATCGGGTCTTGATTCGCTTGACGCTGCTG”, the results for the binding signal in test [1] and in test [2] were 3.98 z-score and 3.45 z-score, respectively.
For “CCGATTAACATCATGTTGGGAAATGATGTTAATCGGGTCTTGATTCGCTTGACGCTGCTG”, in that order: 2.11 z-score and 1.47 z-score.
As to “CCGATTAACATCACGGGACCCCCTGATGTTAATCGGGTCTTGATTCGCTTGACGCTGCTG”, the binding signal came to 3.8 z-score in test [1] and 3.54 z-score in test [2].
“CCGATTAACATCAGAACTTTCCCTGATGTTAATCGGGTCTTGATTCGCTTGACGCTGCTG”: the binding signal in test [1] was 5.58 z-score; in test [2], 4.94 z-score.
“CCGATTAACATCAGAAATTCCCATGATGTTAATCGGGTCTTGATTCGCTTGACGCTGCTG”: the binding signal in test [1] amounted to 5.93 z-score; in test [2], 4.64 z-score.
The matching figures for “CCGATTAACATCAGGGTATTACCTGATGTTAATCGGGTCTTGATTCGCTTGACGCTGCTG”: 4.88 z-score and 3.33 z-score.

Source of the values: article PMC5700166.
